From the supplement of paper PMC10681739 come the findings set out here.

The target of the assay is RUNX1 (UniProt Q01196). As to the kind of experiment: TF binding intensity (PBM fluorescence), negative control probe (arbitrary fluorescence units); higher = stronger binding. On the procedure: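 gcPBM negative-control 36-bp genomic probes lacking TF binding sites. Each was incubated with recombinant human ETS1 or RUNX1 alone and detected by antibody fluorescence. Values are medians over replicate spots (4 spots for the ETS1-RUNX1 arrays, 3 for the ETS1-ETS1 array). The probes sit in constant array flanks that are not printed.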
Chain of RUNX1 (Q01196 whole entry): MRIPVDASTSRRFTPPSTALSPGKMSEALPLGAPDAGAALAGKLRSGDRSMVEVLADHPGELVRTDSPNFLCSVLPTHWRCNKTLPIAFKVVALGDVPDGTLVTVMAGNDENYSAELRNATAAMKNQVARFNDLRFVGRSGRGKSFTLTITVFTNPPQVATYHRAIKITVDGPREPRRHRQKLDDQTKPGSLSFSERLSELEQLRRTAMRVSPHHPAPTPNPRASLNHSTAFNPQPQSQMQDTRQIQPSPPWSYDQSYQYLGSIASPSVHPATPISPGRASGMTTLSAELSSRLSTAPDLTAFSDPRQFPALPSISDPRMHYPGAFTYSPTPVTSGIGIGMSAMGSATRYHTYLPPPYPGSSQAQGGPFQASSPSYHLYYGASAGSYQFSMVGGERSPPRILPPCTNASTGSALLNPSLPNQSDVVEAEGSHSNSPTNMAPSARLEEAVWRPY
Sequence “TATCACTTCTGGCGAAGGAAATGGAAGAATCTATGG (protein concentration 2 nM)” yielded a TF binding intensity of 1010.

For “TAACTCTTTGCTATCCTTCCGCTGAGCTTCATCTTC (protein concentration 2 nM)”, the TF binding intensity was found to be 963.

In turn, “GCTCCATCACCTCCTCTTCCGGTCCCTCCTCTAGGG (protein concentration 2 nM)” returned a TF binding intensity of 1160.

Regarding “CTCACCAGTCACCCCAGGAAACTCTGCCCCTTTACA (protein concentration 2 nM)”, the TF binding intensity was determined as 950.

The sequence “ACTACCCTCCGCCCTCTTCCGCCGCCGCCGCCGCCT (protein concentration 2 nM)” yielded a TF binding intensity of 1200.

“GGTCCCAGGAGAGGGGTTCCGGGGTGAAAGAGTGAG (protein concentration 2 nM)”: the TF binding intensity turned out to be 1060.

In the case of “GGGTGCAGAAGCCAGCGGAAGCGGAGCGCTACAAGC (protein concentration 2 nM)”, the TF binding intensity worked out at 784.

As for “GCACACAAGGCAGTGTTTCCGGGACAGAGGGTGGGC (protein concentration 2 nM)”, the TF binding intensity stood at 937.
